Hits are enriched below; roughly 18% of the tested compounds scored in any of these assays.
HepG2 viability: qHTS for Inhibitors of TGF-b: Cytotox Counterscreen. HepG2 CAGA-GFP viability, ATP luminescence, 18 h. Potency, µM (doses to about 46.1 µM), actives largely listed as cytotoxic. 410,000 compounds, 0.76% hits. AID 588856, 2011
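HepG2 CAGA-GFP cells (1000/well, DMEM with 1% FBS) received compound, then TGF-beta at 500 pg/mL final, and were incubated 18 hours at 37 degrees C. Viability was read by CellTiter-Glo luminescence. Media-only wells were set as complete cell-killing and DMSO as no toxicity.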
TDP1 cell noCPT: qHTS for Inhibitors of human tyrosyl-DNA phosphodiesterase 1 (TDP1): qHTS in cells in absence of CPT. DT40 Tdp1-/- hTDP1 cells, no CPT, ATP luminescence, 48 h. Potency, µM (series often up to 46.2 µM), hits mostly inhibitors. 420,000 compounds, 15% hits. AID 686978, 2013; further: nearly all actives have a fitted effect of over 55% in size
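A cellular qHTS used chicken DT40 cells lacking endogenous Tdp1 but carrying stably transfected human TDP1. Compounds were applied without camptothecin, and cell growth kinetics were judged by ATP-dependent luminescence after ≥48 hr.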
TDP1 block: qHTS Assay for Inhibitors of Tyrosyl-DNA Phosphodiesterase (TDP1); recombinant TDP1, AlphaScreen DNA substrate cleavage; Potency, µM (series often up to 130 µM), actives largely listed as inhibitors; 350,000 compounds, 0.28% hits; AID 485290, 2010; further: nearly all actives have a fitted effect of over 40% in size
Target sequence (Q9NUW8 whole entry, looked up): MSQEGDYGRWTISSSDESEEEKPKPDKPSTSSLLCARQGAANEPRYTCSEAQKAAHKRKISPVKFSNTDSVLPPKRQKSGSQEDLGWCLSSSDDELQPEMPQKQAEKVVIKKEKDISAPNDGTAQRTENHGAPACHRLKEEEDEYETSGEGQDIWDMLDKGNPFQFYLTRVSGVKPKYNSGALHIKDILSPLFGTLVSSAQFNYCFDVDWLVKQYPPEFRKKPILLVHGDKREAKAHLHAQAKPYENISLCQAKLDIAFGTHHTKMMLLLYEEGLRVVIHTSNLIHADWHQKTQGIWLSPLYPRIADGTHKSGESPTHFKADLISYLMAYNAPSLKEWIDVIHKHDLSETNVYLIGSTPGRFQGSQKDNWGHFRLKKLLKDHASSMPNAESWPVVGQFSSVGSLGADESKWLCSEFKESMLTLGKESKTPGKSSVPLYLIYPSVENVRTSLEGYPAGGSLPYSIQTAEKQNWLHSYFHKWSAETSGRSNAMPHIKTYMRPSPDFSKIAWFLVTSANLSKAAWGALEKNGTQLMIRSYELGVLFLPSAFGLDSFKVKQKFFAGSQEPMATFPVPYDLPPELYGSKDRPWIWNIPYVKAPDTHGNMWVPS
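Compounds were preincubated with Tdp1 (1 nM final) for 15 min at room temperature before substrate (15 nM final) started a 5 min reaction; beads (10 ug/ml final) were then added for 10 min before AlphaScreen detection.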
IL1B secr inh: qHTS for Inhibitors of Inflammasome Signaling: IL-1-beta AlphaLISA Primary Screen | THP-1 LPS/ATP IL-1B secretion, AlphaLISA, 16 h; stronger effect = lower value | activity change, % at 57.5 µM | 360,000 compounds, 4.7% hits | AID 743279, 2014; in the data active means activity change below about -50%; inconclusive means mostly about -30% to -49%
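THP-1 cells pretreated 1 hr with compounds (up to 57.5 uM final), then stimulated with LPS (250 ng/mL final) plus ATP (1.25 mM final); secreted IL-1B measured by AlphaLISA after 16 hr, decreased signal indicating inhibition.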
DT40 TDP1 CPT: qHTS for Inhibitors of human tyrosyl-DNA phosphodiesterase 1 (TDP1): qHTS in cells in presence of CPT; AID 686979, 2013; chicken DT40 Tdp1-/-;hTDP1 cells + 20 nM CPT, ATP luminescence, 48 h; Potency, µM (titrated, usually from 46.2 µM), actives largely listed as inhibitors; 420,000 compounds, 12% hits; further: nearly all actives have a fitted effect of over 55% in size
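Chicken DT40 Tdp1-/- cells complemented with human TDP1, 400 cells/well, exposed to compounds plus 20 nM camptothecin for at least 48 h at 37 C; viability read as ATP content by CellTiter-Glo luminescence.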
TGFb SMAD3 inh: qHTS for Inhibitors of TGF-b | HepG2 CAGA-GFP TGF-b/SMAD3 reporter, GFP fluorescence, 18 h; TGF-beta stimulated, 500 pg/mL final | Potency, µM (top dose mostly 46.1 µM), most hits filed as inhibitors | 410,000 compounds, 1.2% hits | AID 588855, 2011; further: nearly all actives have a fitted effect of over 65% in size
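HEPG2 CAGA-GFP, 1000 cells/well; 2 h settle, 37 C; cpd via pin tool; TGF-b 500 pg/mL final; 18 h, 37 C; GFP imaging ex488/em500-530; %Activity normalised to -TGF-b and +DMSO controls; CRC fit, curve class.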
Hits are given with their value; – = inactive; ? = inconclusive; · = no result given; [ ] = dose if it differs, or a comment. Unless noted, the call rests on the fitted dose curve; in most records, active means well fitted curve in the direction sought with a large enough effect; inconclusive means small, poorly fitted or top-dose-only effect, or another doubt; inactive means no such curve, though single readings can be large; an effect the other way counts as inactive or inconclusive.

SMILES	HepG2 viability	TDP1 cell noCPT	TDP1 block	IL1B secr inh	DT40 TDP1 CPT	TGFb SMAD3 inh
O=C(N/N=C/c1ccc(O)c(O)c1)c1cccc(S(=O)(=O)N2CCCC2)c1	–	?	–	–	–	–
COc1ccccc1NS(=O)(=O)c1cccc(C(=O)N(C)Cc2cccs2)c1	–	23µM	–	–	23µM	–
COCCNC(=O)CCCn1c(SCC(=O)c2ccc(F)cc2)nc2c(sc3ccccc32)c1=O	–	–	–	·	–	–
O=C(c1ccc(CS(=O)c2ccccc2Cl)o1)N1CCN(C2CCCCC2)CC1 (centres undefined)	–	?	·	–	?	–
N=C1C(c2nc3ccccc3c(=O)[nH]2)=C(O)CN1CCO	–	–	–	–	–	–
CC(=O)c1cccc(NC(=O)c2cccc(N3C(=O)c4ccccc4C3=O)c2)c1	2.82µM	–	·	–	–	–
Cn1ncc(Cl)c1C(=O)NCC1CCCO1 (centres undefined)	–	–	–	–	–	–
CCCOc1c(Cl)cc(C(=O)Nc2ccc3c(c2)OCO3)cc1OCC	–	?	–	-56.2	?	?
COc1ccc(/C=C2\SC(=S)N(CCC(=O)NCCCN3CCOCC3)C2=O)cc1	–	?	·	-66	–	–
COc1ccc(NC(=O)c2c(-c3ccccc3)c(-c3ccccc3)nn(C)c2=O)c(OC)c1	–	?	–	·	16µM	–
CCN(CC)c1ccc(/C=C/c2ccc3ccccc3n2)cc1	3.2µM	0.16µM	·	·	0.16µM	2.5µM
COc1ccc(CCN2CC(C(=O)Nc3cc(S(C)(=O)=O)ccc3Cl)CC2=O)cc1OC (centres undefined)	–	–	–	–	–	–
CCCc1nnc(NC(=O)C2CC(=O)N(CCc3ccc(F)cc3)C2)s1 (centres undefined)	–	–	–	–	–	–
COc1ccc(/C=C2\SC(=S)N(N3CCOCC3)C2=O)c(OC)c1	–	16.4µM	·	–	–	–
O=C(CCC1CCCN(Cc2ccc3c(c2)OCCO3)C1)NCc1ccc(F)c(F)c1 (centres undefined)	–	–	·	–	–	–
CC(=NNC(=O)C(C)SC(C)C(=O)NN=C(C)c1cccnc1)c1cccnc1 (centres undefined)	–	–	·	–	–	–
O=C(CCl)NN1C(=O)NC(c2ccccc2)(c2ccccc2)C1=O	–	21µM	–	-117	?	–
COc1ccc(CNC(=O)c2ccc(NC(=O)N3CCCCc4ccccc43)cc2)cc1	–	18µM	–	·	?	–
CCCCn1nnnc1C(c1ccccc1)N1CCN(c2ccccn2)CC1 (centres undefined)	·	16µM	·	?	–	·
CC(C)CSc1ncnc2c1oc1nc3c(cc12)COC(C)(C)C3	–	–	–	–	–	?
CC(=O)Nc1ccc2nc(NC(=O)c3ccco3)sc2c1	–	?	·	–	?	–
COc1ccc(C(C(=O)NC2CCCC2)N(C(=O)c2snc(-c3ccc(F)cc3)c2N)c2cccc(F)c2)cc1 (centres undefined)	–	7.31µM	–	–	6.51µM	–
O=C(Cc1ccccc1)NC(NC(=S)Nc1cc(Cl)ccc1Cl)C(Cl)(Cl)Cl (centres undefined)	–	23.1µM	–	–	–	–
Cc1ccc(C(=O)N2CCCC(C(=O)Nc3cccc(-c4ccc(F)cc4)c3)C2)cn1 (centres undefined)	–	8.2µM	–	–	16.4µM	–
COc1ccc(-c2nn(-c3ccccc3)cc2/C=C2/SC(=S)N(CCC(=O)O)C2=O)cc1	–	?	·	?	–	–
SMILES	HepG2 viability	TDP1 cell noCPT	TDP1 block	IL1B secr inh	DT40 TDP1 CPT	TGFb SMAD3 inh
COC(=O)[C@]1(Cc2ccccc2)N[C@H](CN(C)C(=O)c2ccc(C)cc2)[C@@H]2C(=O)N(Cc3ccccc3)C(=O)[C@@H]21	–	18.4µM	–	–	?	–
CCOC(=O)c1c(C(=O)OCC)c(C)n(CCc2ccc(OC)c(OC)c2)c1C	–	?	–	–	23µM	–
CN(C)CCOc1ccc(-c2c(-c3ccccc3)sc3ccccc23)cc1	–	6.5µM	–	?	10µM	?
CC(C)(CNC(=O)c1cnn(-c2ncc3c(n2)-c2ccccc2CCC3)c1C1CC1)N1CCOCC1	·	–	·	·	–[9.04 µM]	·
Cc1[nH]nc(N=CC2=C(O)CC(C)(C)CC2=O)c1-c1ccc(Cl)cc1	–	12µM	–	–	12µM	–
c1ccc(CSc2nnc(NC3CCCCC3)s2)cc1	–	21µM	·	-52	?	–
CCOC(=O)C1(CCOc2ccccc2)CCN(CC=C(C)C)CC1	–	?	·	–	?	–
NC(=O)C1CCN(C2=C(NS(=O)(=O)c3ccccc3)C(=O)c3ccccc3C2=O)CC1	–	?	–	–	–	?
O=C(CCc1nc2cccnc2n1Cc1ccccc1)NCCc1ccc(Cl)cc1	–	21µM	–	–	?	–
CC(SC1=NCCS1)C(=O)Nc1nnc(-c2ccc(Cl)cc2)s1 (centres undefined)	–	21µM	–	?	15µM	–
CCOc1ccccc1NC(=O)c1ccc2oc(=O)c(S(=O)(=O)c3ccc(F)cc3)cc2c1	–	–	–	·	–	–
CC1CCN(c2ccc3nnc(CCC(=O)N4CCN(c5ccccc5F)CC4)n3n2)CC1	–	15µM	–	–	23µM	?
Cc1ccc(Nc2nc(Nc3ccc(C)c(C)c3)nc(N3CCOCC3)n2)cc1C	–	10µM	·	·	15µM	–
CC(C)(C)c1cc(=O)n(-c2ccccc2)[nH]1	–	?	–	-97.5	25.9µM	?
CN1OC[C@@H]2CN(C(=O)C(C)(C)C)[C@H](c3cccc(-c4ccccc4)c3)C[C@@H]21	–	–	·	–	–	–
CC1CCC(NC(=O)CCn2ccc3cc(S(=O)(=O)N4CCCC4)ccc32)CC1 (centres undefined)	–	–	–	–	–	–
Cc1cc2ccccn2c1C(=O)c1ccc(C#N)cc1	–	23µM	·	–	?	–
Cc1cccc2sc(N(CCN(C)C)C(=O)/C=C/c3cccs3)nc12	–	18µM	–	-93	16µM	?
Clc1cccc(Nc2nc(N3CCOCC3)nc(N3CCOCC3)n2)c1	–	?	–	?	?	–
COc1ccc2oc(C(=O)OC(C)C(=O)N3CCC(C)CC3)c(C)c2c1 (centres undefined)	–	15µM	–	–	?	–
O=C(NCCc1c[nH]c2ccccc12)C(=O)NCC1OCCN1S(=O)(=O)c1ccc(Cl)cc1 (centres undefined)	–	20.6µM	–	–	?	–

Assay outcomes from PubChem BioAssay.
